# Source: article PMC7862700, “An all-to-all approach to the identification of sequence-specific readers for epigenetic DNA modifications on cytosine”
# How the values were obtained:
# Assay in all cases: DAPPL (digital affinity profiling via proximity ligation, sequencing); 10 mM Tris-HCl pH 7.5, 50 mM NaCl, 1 mM DTT, 4% glycerol, room temperature, 30 min; GST-TFs on glutathione beads, 16-mer random dsDNA library, 0.1% formaldehyde crosslink after washing; high values mean tight binding
# Details in all cases: protein: recombinant; tags: N-terminal GST; dsDNA, one strand shown
# GABPA = biological target: T1, GABPA (Homo sapiens, UniProt Q06546 1-454)
# T1 sequence: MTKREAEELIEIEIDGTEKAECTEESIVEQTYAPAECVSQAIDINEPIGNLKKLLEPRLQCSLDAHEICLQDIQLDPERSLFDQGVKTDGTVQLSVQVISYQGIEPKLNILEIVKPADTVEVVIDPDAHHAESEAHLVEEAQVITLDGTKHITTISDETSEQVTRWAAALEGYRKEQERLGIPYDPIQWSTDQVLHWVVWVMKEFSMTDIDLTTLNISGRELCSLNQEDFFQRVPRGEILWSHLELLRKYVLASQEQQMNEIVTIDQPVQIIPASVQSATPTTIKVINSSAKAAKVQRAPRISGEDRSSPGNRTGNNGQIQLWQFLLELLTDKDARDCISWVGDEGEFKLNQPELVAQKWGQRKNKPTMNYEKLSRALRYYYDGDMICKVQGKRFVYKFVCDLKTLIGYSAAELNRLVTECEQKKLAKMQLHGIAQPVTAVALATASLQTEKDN
# Outline: (§1)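 Human transcription factors were made in yeast as GST fusions, captured on glutathione beads and barcoded with DNA. With a tag-only sample included, the pool was incubated with 200 nmole of a random double-stranded 16-mer DNA library in Tris/NaCl/DTT/glycerol buffer at room temperature for 30 min, then crosslinked with 0.1% formaldehyde after washing, ligated by proximity, amplified and sequenced. For binding signal, each hexamer's read frequency for a factor is divided by its frequency for the tag-only sample.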
# ELF1 = ELF1 (Homo sapiens, UniProt P32519 1-619)
# ELF1, sequence (P32519 whole entry): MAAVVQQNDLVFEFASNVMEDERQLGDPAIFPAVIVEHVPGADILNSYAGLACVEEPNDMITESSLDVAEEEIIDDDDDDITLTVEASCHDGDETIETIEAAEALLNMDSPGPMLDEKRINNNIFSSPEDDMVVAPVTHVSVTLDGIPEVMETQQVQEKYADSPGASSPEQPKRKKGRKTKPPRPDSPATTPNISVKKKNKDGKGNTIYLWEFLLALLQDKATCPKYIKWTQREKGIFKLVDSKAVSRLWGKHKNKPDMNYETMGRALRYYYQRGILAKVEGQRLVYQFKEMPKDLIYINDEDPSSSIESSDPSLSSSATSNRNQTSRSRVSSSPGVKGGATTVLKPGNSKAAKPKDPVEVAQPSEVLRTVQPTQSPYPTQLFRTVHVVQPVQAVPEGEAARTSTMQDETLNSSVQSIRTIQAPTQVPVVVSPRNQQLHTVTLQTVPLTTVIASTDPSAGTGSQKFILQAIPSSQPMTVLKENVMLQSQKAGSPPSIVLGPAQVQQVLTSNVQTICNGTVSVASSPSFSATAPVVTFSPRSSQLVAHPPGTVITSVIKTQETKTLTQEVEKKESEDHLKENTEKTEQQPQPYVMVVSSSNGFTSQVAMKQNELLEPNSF
# Outline: as §1
# SPI1 = SPI1 (Homo sapiens, UniProt P17947 1-270)
# Outline: as §1
# SPIB = SPIB (Homo sapiens, UniProt Q01892 1-262)
# SPIB, sequence (Q01892 whole entry): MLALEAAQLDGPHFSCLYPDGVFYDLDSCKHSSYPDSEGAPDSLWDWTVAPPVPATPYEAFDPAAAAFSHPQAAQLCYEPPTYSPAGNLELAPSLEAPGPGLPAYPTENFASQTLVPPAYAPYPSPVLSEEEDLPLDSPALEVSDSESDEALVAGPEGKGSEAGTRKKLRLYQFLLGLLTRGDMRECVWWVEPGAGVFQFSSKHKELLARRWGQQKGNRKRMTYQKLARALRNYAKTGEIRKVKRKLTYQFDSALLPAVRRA
# Outline: as §1
# FEV = biological target: T2, FEV (Homo sapiens, UniProt Q99581 1-238)
# T2 sequence: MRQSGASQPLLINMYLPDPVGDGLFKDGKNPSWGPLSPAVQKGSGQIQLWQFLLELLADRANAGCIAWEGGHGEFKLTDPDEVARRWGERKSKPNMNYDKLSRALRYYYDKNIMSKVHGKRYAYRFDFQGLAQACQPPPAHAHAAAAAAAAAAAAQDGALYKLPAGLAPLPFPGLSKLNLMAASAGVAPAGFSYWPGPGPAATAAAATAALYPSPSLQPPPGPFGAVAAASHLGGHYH
# Outline: as §1
# ELF4 = ELF4 (Homo sapiens, UniProt Q99607 1-663)
# ELF4, sequence (Q99607 whole entry): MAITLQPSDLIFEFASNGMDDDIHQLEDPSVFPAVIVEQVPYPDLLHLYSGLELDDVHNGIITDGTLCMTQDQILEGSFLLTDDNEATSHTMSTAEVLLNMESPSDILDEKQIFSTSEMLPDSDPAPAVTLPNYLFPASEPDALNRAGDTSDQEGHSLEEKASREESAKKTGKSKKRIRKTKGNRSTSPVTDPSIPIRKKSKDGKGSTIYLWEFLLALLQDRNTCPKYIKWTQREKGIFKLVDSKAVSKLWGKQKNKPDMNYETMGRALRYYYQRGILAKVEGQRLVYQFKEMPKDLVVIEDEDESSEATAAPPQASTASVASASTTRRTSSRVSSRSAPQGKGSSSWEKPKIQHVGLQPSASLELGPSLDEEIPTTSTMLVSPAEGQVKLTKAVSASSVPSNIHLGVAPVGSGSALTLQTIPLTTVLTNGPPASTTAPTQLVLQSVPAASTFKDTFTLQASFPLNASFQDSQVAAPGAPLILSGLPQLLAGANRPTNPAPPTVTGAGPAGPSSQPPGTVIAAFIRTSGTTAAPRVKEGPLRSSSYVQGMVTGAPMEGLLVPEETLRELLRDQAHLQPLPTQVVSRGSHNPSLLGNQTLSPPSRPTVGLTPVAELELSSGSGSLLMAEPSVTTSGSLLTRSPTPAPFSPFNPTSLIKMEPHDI
# Outline: as §1
# ELK4 = biological target: T3, ELK4 (Homo sapiens, UniProt P28324-2 1-405)
# T3 sequence: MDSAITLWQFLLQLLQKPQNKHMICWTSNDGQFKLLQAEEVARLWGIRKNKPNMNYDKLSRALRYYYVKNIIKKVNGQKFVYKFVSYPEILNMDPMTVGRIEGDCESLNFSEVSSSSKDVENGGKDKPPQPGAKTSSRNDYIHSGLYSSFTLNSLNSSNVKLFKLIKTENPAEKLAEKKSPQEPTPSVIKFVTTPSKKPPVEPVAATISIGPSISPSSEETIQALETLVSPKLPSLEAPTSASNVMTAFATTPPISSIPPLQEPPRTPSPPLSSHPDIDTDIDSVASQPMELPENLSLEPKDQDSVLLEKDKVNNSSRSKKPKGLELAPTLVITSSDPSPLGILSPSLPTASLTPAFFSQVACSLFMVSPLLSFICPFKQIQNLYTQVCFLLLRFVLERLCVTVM
# Outline: as §1
# ETV2 = biological target: T4, ETV2 (Homo sapiens, UniProt O00321 1-342)
# T4 sequence: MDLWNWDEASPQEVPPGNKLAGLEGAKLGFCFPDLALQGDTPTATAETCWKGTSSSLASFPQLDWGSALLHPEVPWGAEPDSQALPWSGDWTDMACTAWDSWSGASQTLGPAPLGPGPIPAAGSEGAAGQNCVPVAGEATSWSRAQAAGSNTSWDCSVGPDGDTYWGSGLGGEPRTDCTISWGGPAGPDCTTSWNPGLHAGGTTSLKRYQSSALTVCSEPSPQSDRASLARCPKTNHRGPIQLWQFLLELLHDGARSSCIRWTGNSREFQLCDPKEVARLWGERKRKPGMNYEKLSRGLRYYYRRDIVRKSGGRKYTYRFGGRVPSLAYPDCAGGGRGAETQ
# Outline: as §1
# ELF3 = biological target: T5, ELF3 (Homo sapiens, UniProt P78545 1-371)
# T5 sequence: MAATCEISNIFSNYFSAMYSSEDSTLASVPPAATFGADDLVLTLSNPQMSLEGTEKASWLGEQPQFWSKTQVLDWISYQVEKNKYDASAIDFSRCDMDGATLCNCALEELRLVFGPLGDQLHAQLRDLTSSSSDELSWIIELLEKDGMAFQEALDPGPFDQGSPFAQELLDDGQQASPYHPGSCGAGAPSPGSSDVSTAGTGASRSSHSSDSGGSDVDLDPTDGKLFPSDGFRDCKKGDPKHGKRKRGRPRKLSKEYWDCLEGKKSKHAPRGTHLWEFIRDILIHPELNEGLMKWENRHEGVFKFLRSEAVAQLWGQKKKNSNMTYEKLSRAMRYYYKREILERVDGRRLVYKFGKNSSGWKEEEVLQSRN
# Outline: as §1
# ERF = biological target: T6, ERF (Homo sapiens, UniProt P50548 1-548)
# T6 sequence: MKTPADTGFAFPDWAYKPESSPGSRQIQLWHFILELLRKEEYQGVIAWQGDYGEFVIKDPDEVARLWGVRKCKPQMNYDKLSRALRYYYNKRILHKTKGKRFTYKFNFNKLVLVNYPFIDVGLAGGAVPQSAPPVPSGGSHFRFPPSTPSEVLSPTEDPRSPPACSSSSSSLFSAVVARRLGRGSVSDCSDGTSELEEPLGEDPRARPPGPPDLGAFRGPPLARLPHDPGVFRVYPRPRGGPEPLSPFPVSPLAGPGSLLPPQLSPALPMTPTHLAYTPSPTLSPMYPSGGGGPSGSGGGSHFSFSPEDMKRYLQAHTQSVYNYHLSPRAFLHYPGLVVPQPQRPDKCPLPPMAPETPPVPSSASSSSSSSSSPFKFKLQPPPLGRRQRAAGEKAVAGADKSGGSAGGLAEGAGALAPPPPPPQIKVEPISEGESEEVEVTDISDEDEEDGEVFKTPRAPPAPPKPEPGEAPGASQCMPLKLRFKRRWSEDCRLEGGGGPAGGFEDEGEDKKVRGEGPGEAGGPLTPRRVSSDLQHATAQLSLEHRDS
# Outline: as §1
# ETV3L = biological target: T7, ETV3L (Homo sapiens, UniProt Q6ZN32 1-361)
# T7 sequence: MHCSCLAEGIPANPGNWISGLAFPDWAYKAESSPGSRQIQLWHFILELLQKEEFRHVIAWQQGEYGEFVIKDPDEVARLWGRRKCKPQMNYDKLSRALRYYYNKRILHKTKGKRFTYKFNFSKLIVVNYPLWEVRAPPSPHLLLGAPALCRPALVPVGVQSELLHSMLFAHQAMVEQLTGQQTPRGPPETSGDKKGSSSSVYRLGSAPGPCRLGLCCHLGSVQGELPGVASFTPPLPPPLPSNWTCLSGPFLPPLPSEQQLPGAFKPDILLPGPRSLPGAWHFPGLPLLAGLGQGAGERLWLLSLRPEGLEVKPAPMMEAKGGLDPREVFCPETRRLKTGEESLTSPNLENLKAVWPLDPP
# Outline: as §1
# SPDEF = biological target: T8, SPDEF (Homo sapiens, UniProt O95238 1-335)
# T8 sequence: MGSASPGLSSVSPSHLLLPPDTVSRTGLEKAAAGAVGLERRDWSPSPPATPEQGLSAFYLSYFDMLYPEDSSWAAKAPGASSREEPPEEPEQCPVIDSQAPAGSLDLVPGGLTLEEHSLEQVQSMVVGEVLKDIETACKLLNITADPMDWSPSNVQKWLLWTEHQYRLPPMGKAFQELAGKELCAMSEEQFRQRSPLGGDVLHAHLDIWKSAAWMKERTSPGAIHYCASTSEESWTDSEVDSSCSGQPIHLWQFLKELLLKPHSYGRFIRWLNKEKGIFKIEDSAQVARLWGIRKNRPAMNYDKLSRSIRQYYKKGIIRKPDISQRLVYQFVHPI
# Outline: as §1
# ETV7 = biological target: T9, ETV7 (Homo sapiens, UniProt Q9Y603 1-341)
# T9 sequence: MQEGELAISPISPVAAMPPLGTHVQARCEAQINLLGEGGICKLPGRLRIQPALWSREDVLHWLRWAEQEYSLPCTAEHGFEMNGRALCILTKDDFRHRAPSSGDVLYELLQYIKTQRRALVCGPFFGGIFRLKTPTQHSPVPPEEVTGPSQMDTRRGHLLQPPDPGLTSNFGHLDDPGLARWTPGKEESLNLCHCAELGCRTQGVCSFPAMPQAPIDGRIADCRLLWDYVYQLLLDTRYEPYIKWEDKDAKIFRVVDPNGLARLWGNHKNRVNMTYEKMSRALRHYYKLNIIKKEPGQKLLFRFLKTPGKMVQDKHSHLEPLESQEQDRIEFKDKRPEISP
# Outline: as §1
# ELF5 = biological target: T10, ELF5 (Homo sapiens, UniProt Q9UKW6-2 1-255)
# T10 sequence: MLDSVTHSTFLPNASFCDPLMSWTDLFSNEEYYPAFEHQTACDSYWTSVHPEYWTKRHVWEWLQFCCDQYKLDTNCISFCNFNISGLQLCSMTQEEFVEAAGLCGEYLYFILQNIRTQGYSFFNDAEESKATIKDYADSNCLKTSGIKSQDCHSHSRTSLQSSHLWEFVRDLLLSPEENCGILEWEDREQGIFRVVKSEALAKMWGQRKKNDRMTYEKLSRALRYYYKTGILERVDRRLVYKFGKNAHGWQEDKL
# Outline: as §1
# ETV3 = biological target: T11, ETV3 (Homo sapiens, UniProt P41162-2 1-143)
# T11 sequence: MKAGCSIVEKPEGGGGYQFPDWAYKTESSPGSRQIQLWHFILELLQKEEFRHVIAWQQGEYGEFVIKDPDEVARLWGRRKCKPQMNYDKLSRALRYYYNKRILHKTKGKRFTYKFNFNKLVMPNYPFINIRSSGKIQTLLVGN
# Outline: as §1
# EHF = biological target: T12, EHF (Homo sapiens, UniProt Q9NZC4 1-300)
# T12 sequence: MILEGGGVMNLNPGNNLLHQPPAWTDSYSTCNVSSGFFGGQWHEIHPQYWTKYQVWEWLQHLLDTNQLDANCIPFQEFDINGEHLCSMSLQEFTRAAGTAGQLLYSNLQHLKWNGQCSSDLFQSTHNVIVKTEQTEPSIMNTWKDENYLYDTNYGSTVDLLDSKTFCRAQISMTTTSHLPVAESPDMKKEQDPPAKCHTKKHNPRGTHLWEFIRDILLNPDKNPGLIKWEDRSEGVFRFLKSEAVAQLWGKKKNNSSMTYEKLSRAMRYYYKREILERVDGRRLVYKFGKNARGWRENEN
# Outline: as §1
Sequence,binding signal (GABPA),binding signal (ELF1),binding signal (SPI1),binding signal (SPIB),binding signal (FEV),binding signal (ELF4),binding signal (ELK4),binding signal (ETV2),binding signal (ELF3),binding signal (ERF),binding signal (ETV3L),binding signal (SPDEF),binding signal (ETV7),binding signal (ELF5),binding signal (ETV3),binding signal (EHF)
TCGCGG,"1.07 fold enrichment (6-mer frequency, TF over GST control)","1.02 fold enrichment (6-mer frequency, TF over GST control)","1 fold enrichment (6-mer frequency, TF over GST control)","1.02 fold enrichment (6-mer frequency, TF over GST control)","1.02 fold enrichment (6-mer frequency, TF over GST control)","1.03 fold enrichment (6-mer frequency, TF over GST control)","1.05 fold enrichment (6-mer frequency, TF over GST control)","1.11 fold enrichment (6-mer frequency, TF over GST control)","1.03 fold enrichment (6-mer frequency, TF over GST control)","1.09 fold enrichment (6-mer frequency, TF over GST control)","1.04 fold enrichment (6-mer frequency, TF over GST control)","1.01 fold enrichment (6-mer frequency, TF over GST control)","1.02 fold enrichment (6-mer frequency, TF over GST control)","1 fold enrichment (6-mer frequency, TF over GST control)","1.04 fold enrichment (6-mer frequency, TF over GST control)",–
AACAGA,–,–,–,–,–,"1.02 fold enrichment (6-mer frequency, TF over GST control)","1.1 fold enrichment (6-mer frequency, TF over GST control)","1.01 fold enrichment (6-mer frequency, TF over GST control)",–,–,–,–,"1.02 fold enrichment (6-mer frequency, TF over GST control)",–,"1.01 fold enrichment (6-mer frequency, TF over GST control)","1.06 fold enrichment (6-mer frequency, TF over GST control)"
